Experiment [1] in a line: growth inhibition of DIPG glioma cells, dose response, cell-based, JHH-DIPG-1, MIPE4.0, CellTiter-Glo, qHTS (AID 1347062; cut-off not given, nearly all actives have AC50 up to about 27 µM;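 as to AC50: cells exposed to compound for two days before readout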). The following applies: JHH-DIPG-1 viability, CellTiter-Glo ATP luminescence.
Experiment [2] is described as follows: growth inhibition of DIPG glioma cells, dose response, cell-based, SU-DIPG-IV, MIPE4.0, CellTiter-Glo, qHTS (AID 1347063; cut-off not given, nearly all actives have AC50 up to about 30 µM;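 also: compound exposure lasted 48 hours before the viability readout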). To be noted: SU-DIPG-IV viability, CellTiter-Glo ATP luminescence.
Experiment [3] can be described thus: growth inhibition of DIPG glioma cells, dose response, cell-based, SU-DIPG-XIII, MIPE5.0, CellTiter-Glo, qHTS (AID 1347064; cut-off not given, nearly all actives have AC50 up to about 23 µM;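 as to AC50: cells exposed to compound for 48 hours before the viability read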). The following applies: SU-DIPG-XIII viability, CellTiter-Glo ATP luminescence.
The nature of experiment [4]: viability loss in pontine glioma line – cell-based, SU-DIPG-XXV, MIPE5.0, CellTiter-Glo, qHTS, dose response (AID 1347065; cut-off not given, nearly all actives have AC50 up to about 26 µM;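 also: cells exposed to compound for 48 hours before ATP readout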). To be noted: CellTiter-Glo ATP luminescence.
A short description of experiment [5]: SU-DIPG-VI glioma cell viability, MIPE4.0 library, CellTiter-Glo luminescence, qHTS (AID 1347066; cut-off not given, nearly all actives have AC50 up to about 30 µM;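 also: cells exposed to compound for 48 hours before readout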). The following applies: CellTiter-Glo ATP luminescence.
Experiment [6] can be described thus: JHH-DIPG-1 glioma cell viability, MIPE5.0 library, CellTiter-Glo luminescence, qHTS (AID 1347067; cut-off not given, nearly all actives have AC50 up to about 26 µM;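 also: cells exposed to compound for 48 hours before readout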). The following applies: JHH-DIPG-1 glioma viability, CellTiter-Glo ATP luminescence.
The nature of experiment [7]: SU-DIPG-XXV glioma cell viability, MIPE5.0 library, qHTS (AID 1347068; cut-off not given, nearly all actives have IC50 up to about 30 µM;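 as to IC50: cells exposed to compound for 48 hours before viability readout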).
Experiment [8] in a line: viability rescue of complex I mutant cybrids, primary screen, cell-based, galactose medium, ATP luminescence (AID 1645843;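 active = z-score of at least 1.8 in each of two replicates, scored against plate mean and spread of sample wells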;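 also: positive z means more ATP and so rescue of galactose-driven cybrid death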). The following applies: complex I mutant cybrid cells, 72 h, stronger effect = higher value.
Experiment [9] can be described thus: LFS_MB_1R medulloblastoma cell growth inhibition, synergistic combos for chromothripsis tumors, cisplatin or BGB combos (AID 1671452).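 Also: cells exposed for 96 hours before readout.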 The following applies: LFS_MB_1R medulloblastoma cells, stronger effect = higher value.
Experiment [10] in a line: CRL2098 osteosarcoma cell growth inhibition, synergistic combos for chromothripsis tumors, BGB or cisplatin IC20 combos (AID 1671454).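 Also: cells exposed for 96 h before readout; 0% = vehicle DMSO and 100% = killing by high DMSO.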 To be noted: CRL2098 osteosarcoma cells, drug combinations, stronger effect = higher value.
Experiment [11] is described as follows: HD-MB03 medulloblastoma cell growth inhibition, synergistic combos for chromothripsis tumors, BGB or cisplatin IC20 combos (AID 1671455; in the data active = inhibition above about 83%;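 also: 0% = vehicle DMSO and 100% = high DMSO as cytotoxic control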). To be noted: HD-MB03 medulloblastoma cells, stronger effect = higher value.
Experiment [12] can be described thus: UWB1.289 ovarian carcinoma cell growth inhibition, synergistic combos for chromothripsis tumors, BGB or cisplatin combos (AID 1671456).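 Also: cells exposed to compound for four days; 0% = vehicle DMSO and 100% = killing by high DMSO.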 To be noted: UWB1.289 ovarian carcinoma cells, stronger effect = higher value.
The nature of experiment [13]: LFS_MB_2R medulloblastoma cell growth inhibition, synergistic combos for chromothripsis tumors, cisplatin combos (AID 1671457).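 Also: cells exposed to compound for four days before readout.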 The following applies: LFS_MB_2R medulloblastoma cells, stronger effect = higher value.
Experiment [14] is described as follows: UWB1.289_BRCA1 ovarian cancer growth, cell-based, BGB or cisplatin combinations (AID 1671459). The following applies: UWB1.289 BRCA1 ovarian carcinoma, drug combinations, stronger effect = higher value.
Experiment [15] is described as follows: human astrocyte viability loss, single and combined drugs, cytotoxicity control for chromothriptic childhood tumor combination screen, cell-based, BGB or cisplatin IC20 combos (AID 1671460).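 Also: cells exposed to compounds for 96 hours before viability readout; 0% = vehicle and 100% = killing control.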 The following applies: Human astrocytes, drug combinations, stronger effect = higher value.
Experiment [16] is described as follows: growth inhibition of BT084 medulloblastoma cells, cell-based, ICGC_MB145, cisplatin and BGB IC40 combos (AID 1671461).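 Also: cells exposed to drugs for 96 hours; 0% = vehicle DMSO and 100% = high DMSO full killing control.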 The following applies: drug combinations, stronger effect = higher value.
Experiment [17] is described as follows: growth inhibition of RCMB18 medulloblastoma cells, cell-based, cisplatin and BGB IC40 combos (AID 1671462).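 Also: cells exposed to compound for four days.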 The following applies: stronger effect = higher value.
Experiment [18] in a line: growth inhibition of CRL1545 osteosarcoma cells, cell-based, cisplatin and BGB IC20 combos (AID 1671464).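 Also: cells exposed to compound for 96 hours before readout; 0% = vehicle DMSO and 100% = high DMSO killing control.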 The following applies: stronger effect = higher value.
The target of experiment [19] is ATP-dependent translocase ABCB1 (Homo sapiens) (UniProt P08183). In words: MDR1 (ABCB1) efflux transporter inhibition, cell-based (AID 377; in the data active = fluorescence slope change above about 50%). The following applies: MDR1-expressing cells, fluorescent substrate accumulation slope; stronger effect = higher value; concentration not given here.
ATP-dependent translocase ABCB1 (Homo sapiens), sequence (P08183 whole entry, looked up, the tested form may be a part): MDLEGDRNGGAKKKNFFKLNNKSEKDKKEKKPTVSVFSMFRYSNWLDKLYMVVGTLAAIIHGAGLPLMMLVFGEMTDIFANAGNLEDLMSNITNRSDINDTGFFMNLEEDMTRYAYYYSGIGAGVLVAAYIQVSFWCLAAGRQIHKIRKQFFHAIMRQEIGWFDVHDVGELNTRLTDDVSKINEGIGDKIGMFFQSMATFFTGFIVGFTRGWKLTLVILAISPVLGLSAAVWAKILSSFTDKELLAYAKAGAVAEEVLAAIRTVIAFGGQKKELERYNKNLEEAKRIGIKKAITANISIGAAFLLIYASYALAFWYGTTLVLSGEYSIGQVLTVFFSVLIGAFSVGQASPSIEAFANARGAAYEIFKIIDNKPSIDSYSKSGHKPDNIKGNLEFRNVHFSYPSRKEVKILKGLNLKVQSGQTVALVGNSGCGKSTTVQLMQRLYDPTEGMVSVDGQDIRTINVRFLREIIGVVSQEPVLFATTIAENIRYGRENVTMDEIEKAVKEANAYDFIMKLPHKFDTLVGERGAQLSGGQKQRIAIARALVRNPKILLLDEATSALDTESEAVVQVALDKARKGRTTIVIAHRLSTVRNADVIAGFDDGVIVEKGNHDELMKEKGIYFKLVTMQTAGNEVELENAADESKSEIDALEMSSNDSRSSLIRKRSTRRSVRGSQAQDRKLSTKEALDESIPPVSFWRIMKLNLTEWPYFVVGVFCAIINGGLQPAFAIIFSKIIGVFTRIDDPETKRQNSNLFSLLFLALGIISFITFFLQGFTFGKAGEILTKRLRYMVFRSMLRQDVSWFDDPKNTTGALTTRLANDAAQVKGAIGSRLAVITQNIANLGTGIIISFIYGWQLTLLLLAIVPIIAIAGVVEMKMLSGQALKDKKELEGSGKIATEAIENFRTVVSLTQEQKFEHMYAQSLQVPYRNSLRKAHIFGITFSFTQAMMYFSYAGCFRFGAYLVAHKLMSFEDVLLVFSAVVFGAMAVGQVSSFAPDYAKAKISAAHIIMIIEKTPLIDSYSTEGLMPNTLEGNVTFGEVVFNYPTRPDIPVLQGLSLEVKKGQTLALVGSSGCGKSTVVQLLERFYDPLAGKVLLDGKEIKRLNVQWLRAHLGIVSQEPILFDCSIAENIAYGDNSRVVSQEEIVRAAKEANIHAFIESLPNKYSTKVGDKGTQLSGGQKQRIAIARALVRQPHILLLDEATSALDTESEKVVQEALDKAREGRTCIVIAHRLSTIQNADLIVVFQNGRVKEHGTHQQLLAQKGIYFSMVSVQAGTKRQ
For experiment [20], the target named is Mitogen-activated protein kinase 7 (Homo sapiens) (UniProt Q13164). Put plainly: ERK5 transactivation activators in reporter cells, primary screen, cell-based, HTS (AID 1508626;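 active = luciferase signal above three times the same-plate solvent-only control wells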;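 also: luciferase driven by Gal4-ERK5 fusion binding five Gal4 sites before minimal TATA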). The following applies: HeLa Gal4-ERK5 transactivation, 18 h, at 5 µM, stronger effect = higher value.
Mitogen-activated protein kinase 7 (Homo sapiens), sequence (Q13164 whole entry, looked up, the tested form may be a part): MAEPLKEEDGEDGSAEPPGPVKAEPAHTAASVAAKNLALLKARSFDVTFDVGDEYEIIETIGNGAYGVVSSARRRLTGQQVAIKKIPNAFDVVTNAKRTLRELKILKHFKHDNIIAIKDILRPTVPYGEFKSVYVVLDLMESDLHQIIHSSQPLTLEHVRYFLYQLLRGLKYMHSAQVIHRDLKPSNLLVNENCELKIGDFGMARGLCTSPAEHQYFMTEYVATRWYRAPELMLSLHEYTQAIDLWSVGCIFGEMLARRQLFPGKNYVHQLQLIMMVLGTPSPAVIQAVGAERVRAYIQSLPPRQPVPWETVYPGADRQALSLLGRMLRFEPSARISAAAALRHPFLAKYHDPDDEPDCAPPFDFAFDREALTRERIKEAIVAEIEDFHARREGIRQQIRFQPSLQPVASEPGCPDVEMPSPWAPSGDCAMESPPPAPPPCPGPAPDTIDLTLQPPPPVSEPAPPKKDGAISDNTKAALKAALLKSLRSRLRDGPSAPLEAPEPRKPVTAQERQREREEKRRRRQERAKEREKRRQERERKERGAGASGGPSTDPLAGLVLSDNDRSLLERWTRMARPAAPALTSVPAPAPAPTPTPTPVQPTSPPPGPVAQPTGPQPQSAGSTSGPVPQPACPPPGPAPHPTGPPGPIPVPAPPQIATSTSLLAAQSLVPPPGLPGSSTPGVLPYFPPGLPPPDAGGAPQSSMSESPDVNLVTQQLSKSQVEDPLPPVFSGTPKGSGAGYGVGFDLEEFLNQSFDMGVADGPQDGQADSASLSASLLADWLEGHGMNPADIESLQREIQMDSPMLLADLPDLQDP
Where [21] appears, read: measured here: combination with cisplatin, at 0.5 µM.
[22] abbreviates: measured here: combination with cisplatin, at 5 µM.

The structures appear in SMILES notation. Values joined by “and” are separate entries in the source; they are usually repeats but may differ in a detail not shown here. Equal values may be shown once. Records with an inconclusive call do not appear. Active and inactive are the calls of the source. Rule as the data show it, unless noted: active = inhibition above about 80%; inactive = the rest.

In the case of `COc1cc2ncnc(Nc3ccc(F)c(Cl)c3)c2cc1OCCCN1CCOCC1`, the results for the half-maximal activity concentration (AC50) in experiment [1], in experiment [2] and in experiment [5] were 19100 nM (active), 10800 nM (active) and 38200 nM (active), respectively. Moreover, the result in [3], in experiment [4], in experiment [6] and in experiment [7] was inactive. In addition, in [8], the z-score is -0.29 (inactive) and 0.3 (inactive).

Take `CN1CCN(c2c(F)cc3c(=O)c(C(=O)O)cn(CCF)c3c2F)CC1`: the call in experiment [1] and in experiment [2] was inactive. For the same molecule, the z-score in experiment [8] was 0.245 (inactive). The inhibition is -3.54% (inactive) in [9] (at 0.5 µM); 5.98% in experiment [9] (measured here: combination with BGB IC40, at 0.05 µM); 2.19% in [9] (setting [21]); -16.1% in [9] (setting [22]); 11.6% (inactive) in experiment [10] (at 0.5 µM); -0.381% in experiment [10] (measured here: combination with BGB at IC20, at 0.5 µM). Moreover, the inhibition is 26.4% in [10] (measured here: combination with cisplatin at IC20, at 0.5 µM); 6.76% (inactive) in experiment [11] (at 0.5 µM); 8.44% in experiment [11] (measured here: combo with BGB at IC20, at 0.5 µM); 5.72% in [11] (measured here: combo with cisplatin at IC20, at 0.5 µM); 9.66% (inactive) in experiment [12] (at 0.5 µM); -0.955% in experiment [12] (measured here: inhibition with BGB combination, at 0.05 µM). For the same molecule, the inhibition in experiment [12] (measured here: inhibition with cisplatin combination, at 0.05 µM) was 3.11%; in [13] (at 0.5 µM), 7.8% (inactive); in experiment [13] (setting [21]), 7.66%; in experiment [13] (setting [22]), -16.2%; in [14] (BGB combination, concentration series, at 5 µM) it was 7.04%; in [14] (at 0.5 µM), 5.73% (inactive). Besides, the inhibition in [14] (cisplatin combination, concentration series, at 5 µM) is -0.678%; in [15] (at 0.5 µM) it was 5.13% (inactive); in [15] (measured here: combo with BGB IC20, at 0.5 µM), 2.15%; in experiment [15] (measured here: combo with cisplatin IC20, at 0.5 µM), 3.47%; in [16] (at 0.5 µM) it was -2.41% (inactive); in [16] (cisplatin combination, at 0.5 µM), -7.17%. Further, the inhibition in experiment [16] (cisplatin combination, at 5 µM) was 4.75%; in experiment [16] (measured here: BGB IC40 combination 0.05 uM, at 0.05 µM), 34.4%; in experiment [16] (single agent, at 5 µM) it was 1.35%; in [17] (at 0.5 µM), 18.3% (inactive); in experiment [17] (cisplatin combo, at 5 µM) it was 48%; in [17] (measured here: BGB IC40 combination, at 0.05 µM) it was -3.02%. Also, the inhibition is 34.2% in experiment [17] (setting [21]); -5.57% in experiment [17] (single agent, at 5 µM); -0.47% (inactive) in [18] (at 0.5 µM); -8.63% in [18] (measured here: with BGB IC20 combination, at 0.5 µM); 1.43% in [18] (measured here: with cisplatin IC20 combination, at 0.5 µM); 8.93% in [18] (single agent, at 0.05 µM). In experiment [18] (single agent, at 5 µM), the inhibition worked out at 2.13%.

With `C#CCN(C)CCCOc1ccc(Cl)cc1Cl`, the z-score in experiment [8] is -0.39 (inactive).

`CC(C)(Oc1ccc(C2CC2(Cl)Cl)cc1)C(=O)O` (stereo not given): the molecule was classed as inactive in experiment [1], in experiment [3], in experiment [4], in [5], in [6] and in experiment [7]. The z-score in experiment [8] was 0.695 (inactive).

On to `COc1cc2c(c(OC)c1OC)-c1ccc(OC)c(=O)cc1[C@@H](NC(C)=O)CC2`, for which, in experiment [19], the fluorescence slope change is 7.7% (inactive). The half-maximal activity concentration (AC50) was 105 nM (active) in [1], 52.5 nM (active) in experiment [3], 41.7 nM (active) in [4] and 29.5 nM (active) in [6]. Besides, the outcome in experiment [2] was inactive. For the same molecule, the IC50 in [7] was 46.8 nM (active). For the same molecule, in [20], the luciferase signal was 88 AU (inactive). For the same molecule, the z-score in [8] was -0.69 (inactive).

With `Clc1ccc(Cn2c(CN3CCCC3)nc3ccccc32)cc1`, in [19], the fluorescence slope change was 82.8% (active). The call in [6] and in experiment [7] was inactive. Moreover, the luciferase signal in experiment [20] was 56 AU (inactive). Also, the z-score in experiment [8] was -1.35 (inactive).

Consider `NCCCNCCSP(=O)(O)O`, for which the luciferase signal in experiment [20] was 52 AU (inactive). In addition, the z-score in experiment [8] is 0.585 (inactive) and 0.25 (inactive).

On to `CN(C(=O)CN(CCO)CC(=O)N(C)C(C)(C)Cc1ccccc1)C(C)(C)Cc1ccccc1`, for which the luciferase signal in [20] was 32 AU (inactive).

For `O=C(Oc1ccccc1C(=O)O)c1ccccc1O`, the luciferase signal in experiment [20] is 64 AU (inactive).

For `O=C(Nc1ccccc1)OCC(CN1CCCCC1)OC(=O)Nc1ccccc1` (stereo not given), in [19], the fluorescence slope change was 147% (active).

Source of the values: PubChem BioAssay.
